Among all 4,800 compounds or so, about 410 (8.5%) showed an effect of 50% or more. This excerpt belongs to a sample that is enriched for strong results.
What follows are molecules tested on Plasmodium falciparum (assay: Confirmatory screen in NF54 pLDH assay, in single point, at 2uM, 72h). Conditions: timepoint 72 hour.
Assay type: functional, Erythrocyte

Row | SMILES | % Inhibition
1 | CCOc1cc(C(c2c(C)n(C)n(-c3ccccc3)c2=O)c2c(C)n(C)n(-c3ccccc3)c2=O)ccc1OCc1ccccc1 | 38%
2 | CCOc1ccc(NC(=O)c2cn3nc(-c4ccc(OCC)cc4)cc3nc2C2CCN(C(=O)OC(C)(C)C)CC2)cc1 | 16%
3 | C=CCNC(=NC)NC1CCN(c2cc(OC)cc(OC)c2)CC1 | 7%
4 | Cc1cc(-n2c(C)cc(C(=O)Cn3c(C(F)(F)F)ccc(C(N)=O)c3=O)c2C)no1 | 23%
5 | CC(=O)N(CCN1CCOCC1)[C@H]1CCN(S(=O)(=O)c2cccc(Cl)c2)C1 | 9%
6 | Cc1cccc(C(=O)Nc2nc3cc4sc(NC(=O)c5cccc(C)c5)nc4cc3s2)c1 | -8%
7 | CC(C)(C)NC(=O)c1ncc(Br)cc1Br | 5%
8 | O=S(=O)(c1ccc(Br)o1)N1CCCC[C@H]1c1ncc[nH]1 | -20%
9 | COC(=O)C12CCC(C(=O)NC[C@H]3CCCOC3)(CC1)CC2 | 2%
10 | COc1ccc(-c2cc3nn(CC(=O)NCCC(C)C)c(=O)n3c(C)n2)cc1 | 1%
11 | CCOc1c(Br)cc(Cl)cc1NCC(=O)NC(=O)NC | 14%
12 | COc1ccnc(NCc2ccc(N3CCOCC3)cc2)n1 | 10%
13 | O=C(Nc1ccc(N2CCn3c(nc4cc(Cl)ccc43)C2)cc1)NC1CCCCC1 | -13%
14 | CC(C)c1cc(CN(Cc2cc(C(C)C)c(O)c(C(C)C)c2)C2CCCCC2)cc(C(C)C)c1O | 98%
15 | Cc1cc(NC(=O)Cn2c(=O)n(CCc3ccccc3)c(=O)c3ccccc32)no1 | 13%
16 | CCn1ccc([C@H](C)NC(=O)c2cc(-c3ccc(OC)cc3)nc3c2c(C)nn3C)n1 | 12%
17 | CC(=O)c1cccc(NC(=O)c2nonc2C)c1 | -11%
18 | COc1cccc(CC(=O)N2CCc3nc(N4CCC(C)CC4)nc(Oc4ccccc4OC)c3C2)c1 | 61%
19 | CC[C@@H](C(N)=O)N1CCN(Cc2nc(-c3cccs3)no2)CC1 | 7%
20 | C[C@H](OC1CCCCCC1)C(=O)Nc1nc(C(N)=O)cs1 | -11%
21 | FC(F)(F)c1cnc(N2CCOC3(CCOCC3)CC2)s1 | 9%
22 | CNC(=O)c1cc(Br)cnc1NC | 10%

Row | SMILES | % Inhibition
23 | CN(Cc1ccc(F)cc1Cl)[C@H]1CCc2nnc(C3CCOCC3)n2CC1 | -4%
24 | Cc1nn(C)c(C)c1CCCN[C@@H](C)c1cccc(O)c1 | 4%
25 | Cc1csc(NC(=O)NCCc2cc(F)cc3c2OCOC3)n1 | -14%
26 | Nc1nc(Cc2ccccc2)c(Br)c(=O)[nH]1 | 5%
27 | O=C(NCC(N1CCOCC1)C(F)(F)F)C1CC12CCOC2 (stereo unspecified) | 14%
28 | CC1CN(CC(=O)NCCC#N)C(C)CO1 (stereo unspecified) | 1%
29 | O=C(Cn1c(=O)n(Cc2ccco2)c(=O)c2ccccc21)NC1CCCCC1 | 10%
30 | Cc1ncsc1C(=O)N1CCC2(CCCCC2)C1 | -22%
31 | CCC(CC)C(=O)Nc1cccc(Cl)c1C | 4%
32 | Cc1cc(-c2ccccc2)nc2sc(-c3ccccc3)c([O-])[n+]12 | 5%
33 | Cc1ccc(NC(=O)Nc2cccc(-c3ccc(N4CCN(C)CC4)nn3)c2)cc1C | 13%
34 | NC(=O)c1ccc(C(F)(F)F)n(CC(=O)N(Cc2ccc(F)cc2)C2CCCCC2)c1=O | -6%
35 | CN1C(=O)[C@H](O)N(c2cccc3ccccc23)C1=O | 9%
36 | COc1ccc(CNCCC2C(C)CN(C)C(C)C2Cc2ccccc2)cc1 (stereo unspecified) | 66%
37 | CCn1cc(Cl)c(C(=O)N(C2CCCCC2)C2CCCCC2)n1 | 10%
38 | CC(C)(C)N(CC(N)=O)CC(=O)NC(=O)NC1CCCCC1 | 8%
39 | CC(C)NC(=O)N1C[C@H]2CCCC(=O)N(Cc3cccc(F)c3)[C@H]2C1 | 8%
40 | Oc1ccccc1-c1cnc(C(F)(F)F)s1 | 90%
41 | CCN1C(=O)c2ccccc2N2C(=O)CC[C@@]12C(=O)Nc1cccc(OC)c1 | 96%
42 | O=C(Nc1[nH]c(=O)ncc1F)c1cccc2ccccc12 | 72%
43 | COc1cccc(CNCCN2CCOCC2)c1OCc1ccc(Cl)cc1Cl | 11%
44 | O=C(N[C@@H](N1CCCC1)C(Cl)(Cl)Cl)c1ccc(Cl)cc1 | -13%

Row | SMILES | % Inhibition
45 | COCc1cc(C(=O)N[C@H](c2ccccc2)C2CCOCC2)no1 | 8%
46 | O=c1[nH]c2nc(N3CCCCC3)ncc2c(=O)n1Cc1ccco1 | -14%
47 | CNc1nc(N2C[C@H](C)[C@@](O)(C3CC3)C2)nc2c1CCC2 | 1%
48 | O=C(Nc1ccc(F)cc1)c1c(-c2ccc(Cl)cc2)nc2n1CCS2(=O)=O | -4%
49 | CN(C)c1ccc2c(c1)CN(C(=O)c1ccccc1S(C)(=O)=O)CC2 | -5%
50 | CCN(CC)CC(O)COc1c(Br)cc(C(C)(C)c2cc(Br)c(OCC(O)CN(CC)CC)c(Br)c2)cc1Br (stereo unspecified) | 99%
51 | Cc1nnc(-c2ccccc2NC(=O)CCC2CCC(C)O2)o1 (stereo unspecified) | -16%
52 | CN1CCN(c2nc(O)c3c(n2)NC(=O)C[C@H]3c2c(F)cccc2F)CC1 | 0%
53 | NC(=O)C1CCN(CCC(=O)N2CCc3cc4ccc3[C@@H]2c2cccc(c2)OCCCNC(=O)c2cc(ccc2O)O4)CC1 | 93%
54 | CC[C@H]1CN2C=NC(N3CCN(C(=O)Nc4cc(F)cc(F)c4)CC3)=CC2=N1 | 46%
55 | c1ccc(-c2nnc3nc(N4CCOCC4)nc(N4CCOCC4)n23)cc1 | 6%
56 | O=C(NCc1cccc(F)c1)[C@H]1CCCN(c2nc3ccccc3n(Cc3ccccc3)c2=O)C1 | 5%
57 | O=C(Nc1cccc(Cl)c1)c1ccc(-c2cnc(N3CCCC3)nc2)cc1 | -19%
58 | O=C(Nc1cccnc1)c1ccc(-c2ccc(Cl)c(Cl)c2)o1 | 89%
59 | Cc1cc(C)nc(-n2nc(-c3ccc(Cl)cc3)c3c2NC(=O)C[C@@H]3c2ccc3c(c2)OCO3)n1 | 2%
60 | Cc1nn(C)c(C)c1CNc1ccc2c(c1)CCC(=O)N2 | -13%
61 | O=C(NCCC1=CCOCC1)c1cnc2ccccn12 | -2%
62 | Cc1cc(N2C[C@H]3CC[C@@H](C2)[C@H]3N(C)C)nc(Nc2cccc(O)c2)n1 | 86%
63 | CCN1C(=O)CCN(C(=O)c2ccnn2C)CC12CCOCC2 | 3%
64 | CC1=NN(S(=O)(=O)c2ccc(F)cc2)C(=O)c2ccccc2O1 | 5%
65 | CC1CCN(c2nc3c(c(Oc4cccc(F)c4)n2)CN(Cc2ccccn2)CC3)CC1 | 21%
66 | COc1ccc(-[n+]2c(-c3ccccc3)cn3c2CCC3)cc1 | 59%

— ChEMBL document CHEMBL4888484, “Replenishing the malaria drug discovery pipeline: Screening and hit evaluation of the MMV Hit Generation Library 1 (HGL1) against asexual blood stage Plasmodium falciparum ,using a nano luciferase reporter read-out” (2022)
